Data published in PubChem BioAssay AID1159580 (chemical genetic matrix, 2015).
In all, about 5,500 compounds went through this assay and about 2,000 (36%) were called active. Another 18% or so got no clear call; they are omitted. Rule as the data show it: active = normalized growth mostly below about 0.91 (no sharp cut-off); inconclusive = no clear call, values can overlap the other calls; inactive = mostly above about 0.92. The list shows a part of the results.

Assay: chemical genetic growth profiling, strain panel (AID 1159580);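 also: tested at 20 µM; growth read once vehicle control cultures reached saturation at 30 °C; 1 = growth at the plate median or of vehicle wells; lower values mean less growth of the strain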
Conditions: growth OD

Measured: normalized growth

CCCC(C)C1(CC)C(=O)NC(=O)NC1=O (configuration not stated)
inactive: S. cerevisiae deletion strains, locus YJR075W, strain HOC1, hits give low values 1.04 | S. cerevisiae deletion strains, locus YKL009W, strain mrt4, hits give low values 1.03 | S. cerevisiae deletion strains, locus YKL068W, hits give low values 1.01 | S. cerevisiae deletion strains, locus YKL085W, strain MDH1 (second series), hits give low values 1.02 | S. cerevisiae deletion strains, locus YKL085W, strain MDH1, hits give low values 1.02 | S. cerevisiae deletion strains, locus YKL160W, strain elf1, hits give low values 1 | S. cerevisiae deletion strains, locus YKL190W, strain CNB1, hits give low values 1.02 | S. cerevisiae deletion strains, locus YKR001C, strain vps1, hits give low values 1.03 | S. cerevisiae deletion strains, locus YKR026C, strain gcn3, hits give low values 0.998 | S. cerevisiae deletion strains, locus YKR091W, strain srl3, hits give low values 1 | S. cerevisiae deletion strains, locus YLL001W, strain dnm1, hits give low values 0.994 | S. cerevisiae deletion strains, locus YLL026W, hits give low values 1 | S. cerevisiae deletion strains, locus YLL041C, strain sdh2, hits give low values 1 | S. cerevisiae deletion strains, locus YLR027C, strain aat2, hits give low values 0.998 | S. cerevisiae deletion strains, locus YLR039C, strain RIC1, hits give low values 1.1 | S. cerevisiae deletion strains, locus YLR058C, strain SHM2, hits give low values 1.01 | S. cerevisiae deletion strains, locus YLR102C, strain apc9, hits give low values 1.02 | S. cerevisiae deletion strains, locus YLR113W, strain HOG1, hits give low values 0.985 | S. cerevisiae deletion strains, locus YLR221C, strain rsa3, hits give low values 1 | S. cerevisiae deletion strains, locus YLR258W, strain gsy2, hits give low values 1 | S. cerevisiae deletion strains, locus YLR262C, strain YPT6 (second series), hits give low values 1.02 | S. cerevisiae deletion strains, locus YLR262C, strain YPT6, hits give low values 1.11 | S. cerevisiae deletion strains, locus YLR268W, strain sec22, hits give low values 1.01 | S. cerevisiae deletion strains, locus YLR320W, strain mms22, hits give low values 1.01 | S. cerevisiae deletion strains, locus YLR330W, strain CHS5, hits give low values 1.01 | S. cerevisiae deletion strains, locus YLR342W, strain FKS1 (second series), hits give low values 1.04 | S. cerevisiae deletion strains, locus YLR342W, strain FKS1, hits give low values 1 | S. cerevisiae deletion strains, locus YLR357W, strain rsc2, hits give low values 0.984 | S. cerevisiae deletion strains, locus YLR370C, strain arc18, hits give low values 1 | S. cerevisiae deletion strains, locus YLR371W, strain rom2, hits give low values 1.02 | S. cerevisiae deletion strains, locus YLR384C, strain iki3, hits give low values 0.996 | S. cerevisiae deletion strains, locus YLR418C, strain cdc73, hits give low values 1.05 | S. cerevisiae deletion strains, locus YML016C, strain PPZ1, hits give low values 1.01 | S. cerevisiae deletion strains, locus YML032C, strain rad52, hits give low values 1.02 | S. cerevisiae deletion strains, locus YML120C, strain ndi1, hits give low values 1.02 | S. cerevisiae deletion strains, locus YML124C, strain tub3, hits give low values 1.02 | S. cerevisiae deletion strains, locus YMR058W, strain fet3, hits give low values 1.01 | S. cerevisiae deletion strains, locus YMR078C, strain ctf18, hits give low values 1.02 | S. cerevisiae deletion strains, locus YMR125W, strain sto1, hits give low values 0.996 | S. cerevisiae deletion strains, locus YMR129W, hits give low values 0.997 | S. cerevisiae deletion strains, locus YMR205C, strain PFK2, hits give low values 0.992 | S. cerevisiae deletion strains, locus YMR223W, strain ubp8, hits give low values 1.04 | S. cerevisiae deletion strains, locus YMR231W, strain pep5, hits give low values 1 | S. cerevisiae deletion strains, locus YMR263W, strain SAP30, hits give low values 1.02 | S. cerevisiae deletion strains, locus YMR307W, strain GAS1, hits give low values 1.12 | S. cerevisiae deletion strains, locus YNL067W, strain RPL9B, hits give low values 1.01 | S. cerevisiae deletion strains, locus YNL071W, strain lat1, hits give low values 1.01 | S. cerevisiae deletion strains, locus YNL128W, strain TEP1, hits give low values 1.02 | S. cerevisiae deletion strains, locus YNL153C, strain GIM3, hits give low values 1 | S. cerevisiae deletion strains, locus YNL183C, strain NPR1, hits give low values 0.922 | S. cerevisiae deletion strains, locus YNL209W, strain ssb2, hits give low values 1 | S. cerevisiae deletion strains, locus YNL233W, strain BNI4, hits give low values 1.01 | S. cerevisiae deletion strains, locus YNL248C, strain rpa49, hits give low values 1 | S. cerevisiae deletion strains, locus YNL250W, strain rad50, hits give low values 1.02 | S. cerevisiae deletion strains, locus YNL271C, strain bni1, hits give low values 1.03 | S. cerevisiae deletion strains, locus YNL298W, strain CLA4, hits give low values 1.03 | S. cerevisiae deletion strains, locus YNL307C, strain MCK1, hits give low values 1.03 | S. cerevisiae deletion strains, locus YNL322C, strain KRE1 (second series), hits give low values 0.997 | S. cerevisiae deletion strains, locus YNL322C, strain KRE1, hits give low values 1.01 | S. cerevisiae deletion strains, locus YNR049C, strain mso1, hits give low values 0.998 | S. cerevisiae deletion strains, locus YNR052C, strain pop2, hits give low values 1.02 | S. cerevisiae deletion strains, locus YOL006C, strain TOP1, hits give low values 1.07 | S. cerevisiae deletion strains, locus YOL012C, strain htz1 1.23 | S. cerevisiae deletion strains, locus YOL147C, strain pex11, hits give low values 1 | S. cerevisiae deletion strains, locus YOR001W, strain rrp6, hits give low values 0.999 | S. cerevisiae deletion strains, locus YOR061W, strain CKA2, hits give low values 1.02 | S. cerevisiae deletion strains, locus YOR069W, strain VPS5, hits give low values 1.01 | S. cerevisiae deletion strains, locus YOR070C, strain gyp1, hits give low values 1 | S. cerevisiae deletion strains, locus YOR080W, strain dia2, hits give low values 0.998 | S. cerevisiae deletion strains, locus YOR083W, strain WHI5, hits give low values 1.01 | S. cerevisiae deletion strains, locus YOR106W, strain vam3, hits give low values 1.02 | S. cerevisiae deletion strains, locus YOR136W, strain idh2, hits give low values 1.02 | S. cerevisiae deletion strains, locus YOR144C, strain elg1, hits give low values 1.01 | S. cerevisiae deletion strains, locus YOR184W, strain ser1, hits give low values 1.06 | S. cerevisiae deletion strains, locus YOR231W, strain MKK1, hits give low values 0.996 | S. cerevisiae deletion strains, locus YOR265W, strain rbl2, hits give low values 1 | S. cerevisiae deletion strains, locus YOR270C, strain vph1, hits give low values 1.01 | S. cerevisiae deletion strains, locus YOR290C, strain snf2, hits give low values 1.02 | S. cerevisiae deletion strains, locus YOR316C, strain cot1, hits give low values 1.03 | S. cerevisiae deletion strains, locus YPL051W, strain arl3, hits give low values 1.01 | S. cerevisiae deletion strains, locus YPL055C, strain LGE1, hits give low values 1.04 | S. cerevisiae deletion strains, locus YPL078C, strain atp4, hits give low values 0.999 | S. cerevisiae deletion strains, locus YPL106C, strain sse1, hits give low values 0.996 | S. cerevisiae deletion strains, locus YPL240C, strain hsp82, hits give low values 1.02 | S. cerevisiae deletion strains, locus YPL241C, strain CIN2, hits give low values 1.01 | S. cerevisiae deletion strains, locus YPL256C, strain CLN2, hits give low values 0.981 | S. cerevisiae deletion strains, locus YPR119W, strain clb2, hits give low values 1.01 | S. cerevisiae deletion strains, locus YPR141C, strain kar3, hits give low values 1.02 | S. cerevisiae deletion strains, locus YPR163C, strain tif3, hits give low values 1.01 | S. cerevisiae deletion strains, locus YPR167C, strain met16, hits give low values 1.02 | S. cerevisiae deletion strains, strain wtn01, hits give low values 1.02 | S. cerevisiae strains, strain wild type, hits give low values 1.01
